In ChEMBL document CHEMBL3988442, “University of Dundee, Small-Polar-MMV Screening Library” (2021):
About 13,000 (27%) of roughly 48,000 compounds showed an effect of 50% or more. This is one part of the list.

Tested on: Wolbachia pipientis
Test: Anti-Wolbachia Cell-Based Screen
Assay type: functional
Design: scale not given: in the data most compounds retested in dose-response had high values
Settings: 5 µM

Row | Structure (SMILES) | Percent Effect
1 | COC(=O)c1ccc(CNC(C)(C)c2ccccc2OC)o1 | 5.551%
2 | Cc1ccc(C(=O)NC(CN2CCCC2)c2ccccc2)c(=O)[nH]1 (configuration not stated) | -7.426%
3 | Cc1nn(C)c(N2CCOCC2)c1CNC(c1cccs1)C(C)C (configuration not stated) | 11.33%
4 | Cn1cc(C(=O)N2CCCC2c2ccc3c(c2)OCO3)ccc1=O (configuration not stated) | 2.509%
5 | Cc1ccc2cccc(S(=O)(=O)N(C)CC3CCN(C)C3)c2n1 (configuration not stated) | 116.7%
6 | O=C(Nc1ccccc1OC1CCOC1)c1ccon1 (configuration not stated) | -7.759%
7 | COc1ccc(CNC(C)c2cccc(Cl)c2)c(OC)c1OC (configuration not stated) | 0.8374%
8 | CN1CCN(Cc2cn3c(n2)CN(Cc2cccc(F)c2)CC3)CC1.O=C(O)C(F)(F)F.O=C(O)C(F)(F)F.O=C(O)C(F)(F)F | 118.6%
9 | Cc1ccccc1N1CCN(C(=O)Cn2ccnc2)CC1=O | -5.789%
10 | COc1cc2c(cc1CNCc1cccnc1OC)OC(C)C2 (configuration not stated) | 4.577%
11 | Cn1cc(CN2C[C@H](N3CCOCC3)[C@@H]3OCCC[C@@H]32)cn1.O=C(O)C(F)(F)F.O=C(O)C(F)(F)F | 9.025%
12 | CN1C(=O)CC(c2ccccc2)C12CCN(c1ncccn1)CC2 (configuration not stated) | -22.26%
13 | CN(Cc1cccnc1)CC1CN(C(N)=O)Cc2nccn2C1 (configuration not stated) | -13.65%
14 | O=C(c1n[nH]c2c1CCN(Cc1nccs1)C2)N1CCOCC1 | 14.04%
15 | CCN(CC1CC1)C(=O)NCc1nnc2n1CCC2 | 96.27%
16 | COc1c(CNCc2cccnc2N2CCN(C)CC2)c(C)nn1C | 102%
17 | O=C(NCCc1cccs1)[C@]12COC[C@H]1CN(C1CCOCC1)C2.O=C(O)C(F)(F)F | -30.21%
18 | CC(C)N1CCC(Cc2cnc(-c3cccc(C(=O)O)c3)cn2)C1 (configuration not stated) | -8.094%
19 | Cc1cnc(N2C[C@@H]3[C@@H](C2)OCC(=O)N3CC(C)C)nc1.O=C(O)C(F)(F)F | -17.14%
20 | Cc1noc(C2CCCN(C(=O)c3cncc(Br)c3)C2)n1 (configuration not stated) | -3.695%
21 | Cc1c(CN2CCCC2c2cncc(CN3CCCC3)n2)cnn1C (configuration not stated) | 74.36%
22 | Cc1csc(CNC(=O)NCC(O)c2ccc(F)c(F)c2)n1 (configuration not stated) | -9.167%

Row | Structure (SMILES) | Percent Effect
23 | CCc1csc(C2CCCN(C(=O)c3c[nH]c(C)n3)C2)n1 (configuration not stated) | 6.503%
24 | COc1nccnc1N1CCC2(CCCN(C(C)C)C2=O)C1 (configuration not stated) | -3.964%
25 | CCn1nc(C)c2ncnc(NCC(=O)N3CCOCC3)c21 | 4.727%
26 | O=C(CCC1CCN(Cc2ccncc2)CC1)Nc1ccccc1Cl | -2.559%
27 | COc1ccc(CN2CCOC[C@H](Oc3cccnc3)C2)cc1 | -13%
28 | O=C1CC(C(=O)N2CCc3sccc3C2)CN1Cc1cccnc1 (configuration not stated) | -4.394%
29 | O=C(CN1CCCC1Cn1cccn1)NCCOc1cccc(F)c1 (configuration not stated) | 99.45%
30 | CCc1ccc(CN(C)c2cc(COC)nc3ccnn23)cc1 | -31%
31 | c1cncc(-c2noc(CNc3ncnc4c3CCNCC4)n2)c1 | 1.079%
32 | CCn1ncnc1C1CC(=O)NCc2nc(N)sc21 (configuration not stated) | 74.2%
33 | O=c1ccc(-c2ccccc2F)nn1CN1CCCCCC1 | 147.7%
34 | CO[C@H]1CN(S(=O)(=O)c2ccc(C)cc2)C[C@@]12CCCO2 | 89.74%
35 | COc1ccc(C(C)N2CCC(C(=O)NC3CC3)CC2)cc1Cl (configuration not stated) | 5.354%
36 | CCNC(=O)N1CCC(NC(=O)NCCc2cc(F)cc(F)c2)C1 (configuration not stated) | -1.465%
37 | Cc1nc2c(c(=O)n1C)CCN(C(=O)Cn1cccc1)CC2 | 14.88%
38 | CS(=O)(=O)N[C@@H]1CN(Cc2ccoc2)C[C@@H]2CCCO[C@@H]21 | -8.721%
39 | O=C(NC1CCN(C2CC2)CC1)NC1CCOc2ccc(Br)cc21 (configuration not stated) | 24.64%
40 | COc1ccc(OC2CCN(Cc3ccn(C)c(=O)c3)CC2)cc1 | 90.95%
41 | CCOC(=O)CNC(=O)c1cccnc1Sc1cc(OC)ccc1OC | 162.1%
42 | COc1cccc2cc(CNC(C)(C)C(=O)N3CCC(O)CC3)oc12 | -3.796%
43 | CC1(C)CN(CC(O)C(C)(C)C)C(=O)CN(C(=O)c2ccccc2)C1 (configuration not stated) | 117.8%
44 | COc1cccc(CC2(C(=O)O)CCN(c3nccs3)CC2)c1 | 5.275%

Row | Structure (SMILES) | Percent Effect
45 | COc1ccnc(N2CCN(CC(=O)N3CCOCC3)CC2)n1 | 3.835%
46 | CCS(=O)(=O)NC1CCCN(Cc2ccn(C)c(=O)c2)C1 (configuration not stated) | 5.979%
47 | Cc1cnc(N2CCc3c(CN(C)Cc4ccco4)cncc3C2)nc1 | 78.05%
48 | COCCCN1CC2(CCC1=O)CCN(Cc1cc(C(C)C)no1)CC2 | -3.554%
49 | CNS(=O)(=O)CC(=O)N(C1CC1)C1Cc2ccccc2C1 | 0.4054%
50 | COCC1CN(S(=O)(=O)c2cccs2)Cc2ncnn2C1 (configuration not stated) | -4.986%
51 | Cc1ccc(CCNC(=O)NCCCC(N)=O)c(C)c1 | -5.264%
52 | FC(F)(F)c1cccc(C2(CNCc3cc[nH]c3)CCOCC2)c1 | 2.692%
53 | CC1(C)OC(=O)N(CC(=O)N2CCC(c3ccccc3Cl)C2)C1=O (configuration not stated) | 91.31%
54 | c1cnn(CC2CCCCN2Cc2cn3ccsc3n2)c1 (configuration not stated) | 2.763%
55 | CSCc1ccc(N2CCC(C(O)Cc3ccccc3)CC2)nc1 (configuration not stated) | 26.16%
56 | O=C(Cn1cc(C2CC2)nn1)NC(c1cc(F)ccc1F)C1CC1 (configuration not stated) | -5.532%
57 | Cc1cnn(CC2CCCCN2Cc2nnc(C3CC3)n2C)c1 (configuration not stated) | 0.7799%
58 | COc1cccc2c1OCC(C(=O)NCCc1nnc(C)s1)C2 (configuration not stated) | 6.125%
59 | O=C(NCC1CCCO1)c1nc2c(s1)CCCN2c1ncccn1 (configuration not stated) | 95.9%
60 | CCc1csc(C2CCCN(C(=O)c3cc(C4CC4)[nH]n3)C2)n1 (configuration not stated) | 98.97%
61 | CO[C@@H]1CCN(Cc2nccs2)C[C@@H]1Cc1ccccc1.O=C(O)C(F)(F)F | -16.15%
62 | CCc1nc(CN2CCCN(C(=O)C3CCOCC3)CC2)cs1 | -0.509%
63 | CCNC(=O)N(C)C1CCN(Cc2ncc(C)c(OC)c2C)CC1 | 110.9%
64 | COc1cccc(SCC(=O)N2CCC(N3CCCC(O)C3)CC2)c1 (configuration not stated) | 2.194%
65 | COC(=O)c1ccc(C(=O)NCC2(O)CCOCC2)cc1 | 130.4%
66 | CC(C)c1ccc(S(=O)(=O)NC2(CC(N)=O)CCC2)cc1 | -1.072%

Row | Structure (SMILES) | Percent Effect
67 | CC(=O)c1ccc(C(=O)N2C[C@@H]3CC[C@H](C2)N(CC2CCC2)C3)s1 | -8.325%
68 | O=C(Cc1ccc(Cl)cc1)N1CCC(O)(C(F)(F)F)C1 (configuration not stated) | -18.33%
69 | CCN1CCN(c2ccc(C(=O)NC(C)CCOC)cc2)CC1 (configuration not stated) | -9.084%
70 | COc1ccc(CN(C)C2CSCCSC2)c2cccnc12 | -27.46%
71 | Cc1ccnc(N2CCC(OCCN3CCCCC3)C2)n1 (configuration not stated) | 14.04%
72 | Cc1ccc(NC2CCN(C(=O)c3ccnc(N(C)C)c3)CC2)nn1 | 106.8%
73 | CN1CCCN(c2nccc(-c3c[nH]nc3C3CCCCC3)n2)CC1 | 25.46%
74 | O=C(NCc1cccnc1)[C@H]1CC[C@@H]2[C@@H](CCN2c2ncccn2)O1.O=C(O)C(F)(F)F.O=C(O)C(F)(F)F | -7.451%
75 | CCOCCCNC(=O)C1(C)CCC(=O)N1c1ccccc1OC (configuration not stated) | 128.9%
76 | CC(C)N1CCC(c2nc3ccc(-c4ccnn4C)cn3n2)CC1.O=C(O)C(F)(F)F | 101.4%
77 | O=C(Nc1cccnc1-n1cncn1)N(C1CCCC1)C1CC1 | -11.98%
78 | O=C(N1CCOCC1)[C@@]12CCO[C@@H]1CCN(CCN1CCCCC1)C2.O=C(O)C(F)(F)F.O=C(O)C(F)(F)F | 12.15%
79 | CN(C)c1nccc(N(C)Cc2ncnn2C)n1 | 4.507%
80 | Cn1ccnc1CNc1nccc(-c2ncnn2C)n1 | 23.33%
81 | CCCc1nc(C(=O)NCCCn2nnc3ccccc32)cs1 | 3.085%
82 | CC(=O)N1CCc2c(nc(N(C)C)nc2NC(C)Cc2cccs2)C1 (configuration not stated) | 16.87%
83 | CCn1cnnc1CNC(=O)N(C)Cc1ccc(Cl)cc1Cl | -3.326%
84 | CC(C)(C)C(=O)NC[C@H]1Cn2c(-c3ccccc3)cnc2CO1 | -8.442%
85 | CN(CCOc1ccc(Br)cc1)Cc1cscn1 | -4.62%
86 | Cc1ccc(OCCN(C)S(=O)(=O)N2CCOCC2)cc1 | -11.92%
87 | CCn1cncc1C1CC(=O)Nc2c1c(C)nn2C (configuration not stated) | -2.495%
88 | Cc1cc(C(=O)N2CCC3(CC2)C(=O)N(C)CCN3CC(C)C)c(C)o1.O=C(O)C(F)(F)F | 105.2%

Row | Structure (SMILES) | Percent Effect
89 | COC(=O)CCNC(=O)c1ccc(NC(=O)N(C)CC(C)C)cc1 | 21.34%
90 | CC(C)c1ncc2c(n1)CN(Cc1cccc3c1OCCO3)CC2 | 21.53%
91 | COCCN1C[C@H]2CC[C@@H]1CN(C(=O)c1ccc(Cl)cc1)C2 | 3.109%
92 | CN(C)CCN1C(=O)CCC12CCCN(C(=O)c1cccnc1)CC2.O=C(O)C(F)(F)F.O=C(O)C(F)(F)F (configuration not stated) | 104.4%
93 | O=C(O)C(F)(F)F.O=C(O)C(F)(F)F.c1cc(CN2CCc3ncnc(C4CCOC4)c3CC2)ccn1 (configuration not stated) | 0.007603%
94 | CSCCCN1CCCC1c1noc(C)n1 (configuration not stated) | -3.652%
95 | COc1ccc(-c2nnc(C(C)N3CCC4(CC3)OCCO4)o2)cc1 (configuration not stated) | -10.61%
96 | Cc1cc(C)n(C2CCN(S(=O)(=O)N3CCC(C)CC3)CC2)n1 | 84.26%
97 | COc1ccccc1CN(Cc1cccnc1)CC1CCCO1.O=C(O)CC(O)(CC(=O)O)C(=O)O (configuration not stated) | 117.4%
98 | CC(C)OCCS(=O)(=O)N1CCN(Cc2cccn2C)CC1 | -8.582%
99 | NS(=O)(=O)c1cnn(-c2ccc(NC(=O)C3CCCCC3)cn2)c1 | -15.76%
100 | COc1c(CNC(c2ccc(F)cc2)c2nccn2C)c(C)nn1C (configuration not stated) | -17.53%
101 | Cc1cccc(N2Cc3c(NC4CCCC4)ncnc3N(C)CC2=O)c1 | 95.74%
102 | Cl.c1cc(CNCc2ccnc(N3CCOCC3)c2)c2c(c1)OCO2 | 16.56%
103 | COCC(=O)N1CCCC(c2cc(C(F)F)n3ncnc3n2)C1.Cl (configuration not stated) | 109.8%
104 | COc1ccc(CN2CC(O)CN(C(=O)CC(C)C)CC2=O)cc1 (configuration not stated) | 135.2%
105 | CNS(=O)(=O)CCNC(=O)[C@@]12CNC[C@@H]1CN(C1CCCC1)C2 | -0.715%
106 | Cc1cc(C(=O)N2C[C@@H](C(=O)O)[C@H](C(C)C)C2)cs1 | 38.77%
107 | Cc1cc(CN(C)C(=O)NC(C)c2nncn2C)no1 (configuration not stated) | 1.763%
